High-throughput results as filed in PubChem BioAssay.
A selection: hits, their analogues and other compounds. The true share with any hit is near 4%.
KKLEB tox: CF airway cell cytotoxicity counter-screen; AID 602141; KKLEB CF airway cells viability, ATPlite luminescence, overnight; active compounds read low; cells stimulated with P. aeruginosa culture filtrate; activity change (cytotoxicity), % at 5 µM; 360,000 compounds, 0.36% hits;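 active means corrected activity change at or below -50% at 5 µM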
TWEAK Fn14 block: inhibitors of TWEAK-Fn14 interaction signaling | TWEAK-stimulated Fn14 reporter cells, luciferase luminescence, 8 h | inhibition, % at 10 µM | 360,000 compounds, 2% hits | AID 1159606; in the data active means inhibition above about 50%
HIF-2a inh: inhibitors of HIF-2a | 786-0 RCC cells HIF-2a reporter, luciferase luminescence, overnight | inhibition, % at 18.8 µM | 360,000 compounds, 0.72% hits | AID 624352;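 active means inhibition of the luminescence signal of 40% or more relative to plate controls, in a single-dose primary screen at 18.75 µM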
TROY NFkB inh: inhibitors of TROY-dependent NF-kB signaling. inhibition, % at 10 µM. 360,000 compounds, 0.98% hits. Q293 LMP1-TROYcd NF-kB luciferase reporter, 4 h. AID 1347056;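 active means compounds whose plate-normalised and pattern-corrected inhibition of the luciferase reporter signal at the single screening dose is 50% or more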
Peg3 prom inh: Peg3 promoter activity inhibition | HeLa PEG-Prom luciferase reporter, luminescence, overnight | inhibition, % at 20 µM | 360,000 compounds, 1.7% hits;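 active means inhibition of at least 50% at 20 µM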
CF NFkB inh: inhibitors of cystic fibrosis induced NF-kB | KKLEB NF-kB-GFP reporter, PAF-induced, GFP fluorescence overnight | AID 588850 | 360,000 compounds, 0.86% hits | inhibition, % at 5 µM;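 active means at least 50% inhibition at 5 µM, scaled per plate between neutral and stimulator controls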;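 further: PAF is a Pseudomonas aeruginosa culture filtrate used as stimulus; plate controls were PAF-stimulated DMSO wells for no effect and unstimulated DMSO wells for full effect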
* = called active by the depositor; · = no result given; ! = not active in a repeat.

SMILES	KKLEB tox	TWEAK Fn14 block	HIF-2a inh	TROY NFkB inh	Peg3 prom inh	CF NFkB inh
CCN1CCN(Cc2ccc(NC(=O)c3cc(NC(=O)c4cc5cccc(OC)c5o4)cc(OC)c3)cc2C(F)(F)F)CC1	-53*!	60*!	7	-11	104*	55*!
O=C(CCS(=O)(=O)c1ccc(F)cc1)Nc1nc(-c2ccccn2)cs1	3	12	6	3	8	10
O=C(CSc1nc2ccccc2s1)NCc1ccc2c(c1)OCO2	-2	62*	-7	11	4	1
Cc1cccc(NS(=O)(=O)c2ccc3[nH]c(=O)cc(C(=O)OC(C)C(=O)Nc4ccc([N+](=O)[O-])cc4)c3c2)c1 (stereo not drawn)	-6	-8	21	51*	6	-3
CC(C)CCSc1nc(N)c(C#N)cc1C#N	0	46	-78	8	-41	51*
CCOc1nc(-c2ccccc2)ncc1Oc1ccccc1	-10	19	-13	-1	8	23
CCOC(=O)C1CCCN(S(=O)(=O)CCNC(=O)c2ccc(F)cc2)C1 (stereo not drawn)	-4	11	10	-9	10	15
CC[C@H](C)[C@@H](C(=O)NCCCCCCCCCCC(=O)N1CCN(C(=O)OC(C)(C)C)CC1)n1cc(CCCCCNC(=O)OC(C)(C)C)nn1	-1	96*	2	45	28	10
CCc1nc2ccc(C(=O)N(C)Cc3ccccc3)cn2c1N(CC)Cc1cccc(Br)c1	-10	21	15	18	27	30
COc1cccc(N2CCN(S(=O)(=O)c3ccc4ccccc4c3)CC2)c1	0	-3	-7	4	8	-1
Clc1ccc(/C=C/c2nc3ccccc3[nH]2)c(Cl)c1	-76*	64*	-93	48	-83	-18
CCCn1c(CN2CCN(C(=O)OCC)CC2)nc2cc([N+](=O)[O-])ccc21	-8	1	29	3	25	7
O=C1Nc2cc(C(=O)N3CCc4ccccc4C3)ccc2S/C1=C\c1ccccc1	0	28	12	18	13	0
CN(C)/C(=N\S(=O)(=O)c1ccccc1)c1ccc(F)cc1	12	52*	26	-17	15	12
Nc1nc(N)c2ncn(C3C=CC(CO)C3)c2n1 (stereo not drawn)	-20	-7	10	-5	10	17
O=C(c1ccco1)N1CCN(c2nc3ccccc3c(=O)n2-c2ccccc2)CC1	-8	-22	11	61*	18	10
CCCOc1ccccc1C1CC(=O)Nc2cc3c(cc21)OCCO3 (stereo not drawn)	1	55*	31	48	7	33
Oc1ccccc1C1SC(c2ccccc2O)SC(c2ccccc2O)S1 (stereo not drawn)	-88*	51*	33	81*	105*	91*
COc1ccc(NC(=O)c2ccc(F)cc2)cc1S(=O)(=O)Nc1cc(C)ccc1Br	-1	60*	4	44	54*	-8
COc1ccc(N2CCN(S(=O)(=O)c3c(C)[nH]c(C)c3C(=O)N3CCCC3)CC2)cc1	3	5	6	2	4	-23
Cc1ccc(S(=O)(=O)Nc2ccc3c(c2)OCCO3)cc1C	2	87*	40	80*	-40	4
O=C(N/N=C/c1ccc(O)cc1)c1[nH]c2ccc(Br)cc2c1-c1ccccc1	-27	45	18	15	32	58*
O=S(=O)(Nc1ccc(O)c2ccccc12)c1ccc(F)cc1	0	28	9	31	-8	84*
c1ccc(CNCCCNCCCCNCCCNCc2ccccc2)cc1	8	-18	28	10	110*	11
CC(C)n1c(O)c(/C=C2\C=NN=C2c2ccccc2)sc1=S	8	22	6	19	11	58*
Cc1cc(NCc2ccccc2)n2ncc(-c3ccccc3)c2n1	-2	17	-215	14	-281	-13
O=C(CSc1c2c(nc3ccc(Cl)cc13)CCCC2)N1CCN(C(=O)c2ccco2)CC1	-12	12	3	-7	26	54*
O=c1c2ccccc2ncn1-c1ccc2c(c1)OCCO2	7	51*	-55	-4	-59	3
